Data on 14 compounds can be found in PubChem BioAssay (NCI).

About 83,000 compounds went through this panel and 20% of them were active in at least one assay; those are over-represented in the sample as a whole.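 How to read the values: 0–100, growth inhibition (40 = 60% inhibited); 0, no net growth; -100 to 0, cell death (-40 = 40% of starting cells died; -100 = all dead).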 The source made the active and inactive calls. How the source made its calls: active means growth percent below 10; inactive means the rest.

The test system of the assay is NCI-H522 lung. Nature of the assay: NCI-60 one-dose screen, 48 h (100 = growth as untreated, 0 = no growth, -100 = all killed). To be noted: 10 µM unless noted.
As for `c1ccc2[nH]c(-c3ccc(Nc4nc(N5CCCC5)nc5[nH]ncc45)cc3)nc2c1`, the growth is -54.7% (active). With `COc1cc2c(cc1-c1c(C)noc1C)ncc1nc(C3CCOCC3)n([C@H](C)COC(F)F)c12`, the growth was 31.2% (inactive).

In the case of `c1csc(C2=NN3C(C2)c2ccccc2OC3c2ccncc2)c1` (centres undefined), the growth was 87% (inactive).

With `O=C(/C=C/C=C/c1ccc2c(c1)OCO2)N/N=C\c1ccc(O)cc1O`, the growth was 21.1% (inactive). In the case of `Fc1ccc2[nH]cc(SSc3c[nH]c4ccc(F)cc34)c2c1`, the growth was 0.948% (active). Then `Cc1cc(C)nc(SC2=C(Nc3cc(Cl)ccc3O)C(=O)N(Cc3ccccc3)C2=O)n1`, with 58.6% [30 µM] (inactive).

Regarding `CC(C)(C)N1CCC1CN` (centres undefined), the growth was 135% (inactive). Then `COc1cc(-c2nc3ccccc3[nH]2)ccc1OCC(=O)N=Nc1c(O)[nH]c2ccc(Cl)cc12`, with -43.4% (active); and `CSc1nc(-c2cccc(NC(=O)CCl)c2)c(C#N)c(=O)n1C`, with -73.7% (active); and `Cc1nc2ccccc2n1C(=O)C[C@@H]1NC(=S)NC1=O`, with 96.8% (inactive). With `COc1ccc(/C=N/C2=C(C#N)C(c3ccc(N(C)C)cc3)c3ccc4ccccc4c3O2)cc1` (centres undefined), the growth is 26.1% (inactive). Then `COc1cccc(NC(=O)c2sc3nc(C)c(C(C)=O)cc3c2N)c1`, with 40.1% (inactive); and `O=C1CC[C@H](c2ccc(O)c3c2C(=O)[C@@H]2O[C@@H]2C3=O)c2cccc(O)c21`, with -29.4% (active). On to `C=C(C)C1CC(O)C2(C)CCCC3C2C1CC(C)C3(C)CC/C(C)=C/C(O)C1CCC(=O)c2c(OC)cc(OC)cc21` (centres undefined), for which the growth was 53.6% (inactive).
